Shown are actives, neighbours in structure and some others; about 1.5% of the full set was active somewhere.
CD11b adhes enh = increases human CD11b/CD18 adhesion to fibrinogen | K562 CD11b/CD18 adhesion to fibrinogen, ATPlite luminescence | actives 0.07% (n = 93,000) | P05107+P11215 | activation, % at 10 µM;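 active = 10 µM primary screen giving 50% or more activity, confirmed by 40% or more on retest at that dose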
CD11b adhes inh = inhibitors of human CD11b/CD18 binding to fibrinogen. inhibition, % at 10 µM. actives 0.54% (n = 93,000). K562 CD11b/CD18 adhesion to fibrinogen, ATPlite luminescence; Mn2+ added to activate the integrin;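 active = primary inhibition of 50% or more at 10 µM, then 40% or more on retest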
HePTP inhibitor = blocks human HePTP tyrosine phosphatase; recombinant HePTP phosphatase activity, OD absorbance; inhibition, % at 20 µM; actives 0.64% (n = 110,000); AID 521; in the data active = inhibition above about 50%;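 also: plate controls were vehicle for no effect and reference inhibitor for full effect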
Target sequence (P35236 whole entry, looked up): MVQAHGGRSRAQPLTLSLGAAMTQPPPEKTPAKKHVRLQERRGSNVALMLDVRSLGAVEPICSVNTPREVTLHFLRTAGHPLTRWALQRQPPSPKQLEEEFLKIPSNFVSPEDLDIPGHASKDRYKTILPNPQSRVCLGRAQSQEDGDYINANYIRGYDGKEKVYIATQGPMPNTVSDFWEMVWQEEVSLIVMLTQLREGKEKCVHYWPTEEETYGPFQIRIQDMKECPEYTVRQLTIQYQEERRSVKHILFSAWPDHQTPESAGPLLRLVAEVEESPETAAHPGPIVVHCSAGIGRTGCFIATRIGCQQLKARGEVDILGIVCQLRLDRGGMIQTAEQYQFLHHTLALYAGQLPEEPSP
PLAP activator = activates human placental alkaline phosphatase. P05187. AID 696. purified PLAP enzyme, luminescent substrate read-out; active compounds read high. actives 1.2% (n = 96,000). activation fold at 20 µM; in the data active = activation fold above about 2
* = called active by the depositor; · = no result given.

SMILES	CD11b adhes enh	CD11b adhes inh	HePTP inhibitor	PLAP activator
CCCCNc1cc(C)nc(NCc2ccccc2)n1	-13	85*	9	0.9
O=C(NC(=S)NC1CCSC1=O)c1ccccc1Cl (centres undefined)	·	·	·	1.8
NC(=O)C(=O)NCc1ccc(Cl)cc1	·	·	-2	·
NC(=O)N=Nc1c(O)[nH]c2ccccc12	·	·	-6	·
COc1ccc(C/C(O)=C(\C#N)c2nc3ccccc3s2)cc1	-11	104*	-1	0.9
Clc1ccc(OCCN2CCN(c3ncnc4sccc34)CC2)cc1	-8	99*	6	1.7
COC(=O)/C(=C/C(=O)c1ccc([N+](=O)[O-])cc1)Nc1ccc(Br)cc1	·	·	4	·
COc1ccc(C2/C(=C(/O)c3ccc(C)cc3)C(=O)C(=O)N2CCCCCC(=O)O)cc1OC (centres undefined)	·	·	5	·
COc1ccc(NC(=O)C(=O)N/N=C/c2cc(C)n(-c3cccc(Cl)c3Cl)c2C)c(OC)c1	-5	30	·	2*
Nc1nc(SCC(=O)Nc2ccc(Br)cc2F)n[nH]1	1	-15	11	2*
O=S(=O)(Nc1nc2ccccc2s1)c1ccc(Cl)s1	-5	74*	·	1
CCn1c(SCC(=O)Nc2nc(-c3ccccc3)cs2)nnc1-c1ccccc1	-3	20	-21	2*
CS(=O)(=O)N(CC(=O)N1CCN(Cc2ccccc2)CC1)Cc1ccccc1	-3	-2	8	1.3
O=[N+]([O-])c1ccc(C2CNC(c3ccccc3O)O2)cc1 (centres undefined)	·	·	13	·
O=C(O)c1ccc(C(=O)N(C2CCCCC2)C2CCCCC2)cc1	·	·	-9	·
Cc1cc(N2CCN(c3ccccc3)CC2)nc(-c2ccccc2O)n1	-1	20	-21	1.2
Cc1ccc(C)n1/N=C1\NC(=O)CS1	·	·	99*	·
CCCNC1=C(Cl)C(=O)c2ccccc2C1=O	·	·	9	·
COc1ccc(-c2[nH]ncc2-c2csc(C)n2)c(O)c1	-2	13	·	·
O=C(Nc1ccc2c(c1)OCO2)Nc1ccc(Cl)cc1Cl	-1	-43	·	0.8

From PubChem
